# Assay results taken from the supplement of paper PMC10681739.
# Molecular target: T1, ETS1 (UniProt P14921)
# T1 sequence: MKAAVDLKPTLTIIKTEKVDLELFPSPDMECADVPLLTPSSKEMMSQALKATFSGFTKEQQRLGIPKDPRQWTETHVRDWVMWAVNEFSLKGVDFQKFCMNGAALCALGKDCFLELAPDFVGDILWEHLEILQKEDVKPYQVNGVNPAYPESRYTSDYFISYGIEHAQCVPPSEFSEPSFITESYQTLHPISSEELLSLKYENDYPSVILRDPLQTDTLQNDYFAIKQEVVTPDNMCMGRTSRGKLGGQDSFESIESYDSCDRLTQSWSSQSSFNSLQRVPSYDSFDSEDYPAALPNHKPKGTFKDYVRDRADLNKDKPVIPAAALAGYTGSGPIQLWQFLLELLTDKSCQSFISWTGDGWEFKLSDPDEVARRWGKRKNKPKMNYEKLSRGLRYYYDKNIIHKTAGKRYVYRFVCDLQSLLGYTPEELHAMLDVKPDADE
# Assay: ETS1 binding intensity (PBM fluorescence) in presence of RUNX1, normalised to ETS1-only experiment (arbitrary fluorescence units); higher = stronger binding
# Conditions: ETS1 concentration 1 nM; RUNX1 concentration 25 nM
row,Sequence,ETS1 binding intensity
1,CATCCAGGACGGAAACAGCATCCCCACCGCGGGAGC,852
2,TCTCCTTTCAGGAAGCTGCACCCAAACCACCCTCAG,610
3,CCCACTCCACTTCCGCCACCGCCGCAGCCGCCGCTG,1420
4,ACAGGAAGTGTCTCTATAGAAACCAAACCACAGAAA,7500
5,AGGCTTCCTGTTTTATCTCGTGTGTGTGGTGCACCA,565
6,CAGTGGCAGGAAGAGGTCAGAAACCACTCGTGGTGG,870
7,AAAGCAAACAGGAAGTGCTGTGGTAACAAGGCCCCA,14500
8,TGGGGCTCTTCCTGCTTATGTGACCACAGCACCTTG,679
9,ACAGATAGTGATATCCTGTGGTCAATTCCCTCCCCT,951
10,CGAGCTCGGTGTTCCGCTTTTTGTGGGCCGGGTGGG,478
11,TACCCAGAAAGGAAGTGGAACCTGCGGTGAGGCCCC,5650
12,TCCCCTTTCCGGGAAGGGTTGGGGATCTGACCACGT,498
13,AGGTACCAGGCCCGGAAACCACGGAAAGGGGAACTT,5500
14,CTGCTAGCGGAAGCAGCCAAGCCCACAGGCTCCAGG,1140
15,GGCTCGGCAAACATCCGGCTCCGCGGTGGAACGGGA,1910
16,TCACATCCTGTAATGGTTTGCGCATACCACAGTTCT,684
17,AACAAACCGGATGGGGTTGCCACCCGCAATCTTGTC,5130
18,TCCCCGGCAGCTTCCTCGCCCCGACCGCAGTGTTCC,798
19,GACCAGGAAACGGGGCGTGGCGGCCGCCGTGGTTAC,485
20,CCATCCAGGAAGCTTATGGTGCGACCGCAGTGTGCC,1880

row,Sequence,ETS1 binding intensity
1,AACAAACCGGATGGGGTTCCCACCCGCAATCTTGTC,4570
2,GTAGAGACAGGAAATTATGTTGGTTTTCTTGCAGAA,3800
3,CTGCTGCTTTTAGGATGTGGTTTTATTATTGTCGGG,4960
4,AACACCACTTCCTACTGTGAAACCACACTGTATTTG,588
5,AGAACCACTTCCTCTCAGTAAACCACAGAGACTGTA,1310
6,TGCTTCCCGTCCGTGTCGCGGCCCTGCGGTTGGCGG,813
7,AGGACCGGAAGTGCCCGAGGGCGGCCGCAGAACGGT,16700
8,ATACTGAGTCATTTCCTGTGGTGTTATTGTGTTGTA,2500
9,GAGACTTTCGCTTCCGGCTGCCGCAGGCGCTTCGCT,1700
10,ACTGAAAACAGCACAGGATGTGGTCTGCCAGGTGCC,10100
11,GTTGGGCTTTGAGGATGTGGGTTCTAGAAGTTTACA,2120
12,CAAAAGTGCTTCCTCTCGAGGGGTTGTGGTTCTTAC,520
13,CCATTCACGGGCTTCCGCGGTGTCCCCACCCCCTAA,760
14,TTTCTCTTCCTGTTTCCACCCTGACCACAGCCAGCT,1350
15,GCGAGACGCGGAAGAGGCTTGCGGTTGACCAAAGAA,2010
16,TGAGCAAGTTCCTTCCTGTCTGTGGTCCAGGGTTTA,881
17,CAGTGGCTAAGGATCCGGTGTTGCGGTGATACATGA,643
18,CCTCCCGACCGGAAGCCCCGCCACAGAGCGGGTTGT,8570
19,GGAGCGCGCCGGAAACGCGCGGCTGCGGCCCGGGAG,4330
20,CCCCCTGAACATCCGGGGCCTTTTAACCGCCCACGG,1690
